# Measurements reported in PMC7862700, “An all-to-all approach to the identification of sequence-specific readers for epigenetic DNA modifications on cytosine”.
# Assays:
# Test in all cases: DAPPL (digital affinity profiling via proximity ligation, sequencing); 10 mM Tris-HCl pH 7.5, 50 mM NaCl, 1 mM DTT, 4% glycerol, room temperature, 30 min; GST-TFs on glutathione beads, 16-mer random dsDNA library, 0.1% formaldehyde crosslink after washing; high values mean tight binding
# Settings in all cases: protein: recombinant; tags: N-terminal GST; dsDNA, one strand shown
# FLI1 = target: T1, FLI1 (Homo sapiens, UniProt Q01543 1-452)
# T1 sequence: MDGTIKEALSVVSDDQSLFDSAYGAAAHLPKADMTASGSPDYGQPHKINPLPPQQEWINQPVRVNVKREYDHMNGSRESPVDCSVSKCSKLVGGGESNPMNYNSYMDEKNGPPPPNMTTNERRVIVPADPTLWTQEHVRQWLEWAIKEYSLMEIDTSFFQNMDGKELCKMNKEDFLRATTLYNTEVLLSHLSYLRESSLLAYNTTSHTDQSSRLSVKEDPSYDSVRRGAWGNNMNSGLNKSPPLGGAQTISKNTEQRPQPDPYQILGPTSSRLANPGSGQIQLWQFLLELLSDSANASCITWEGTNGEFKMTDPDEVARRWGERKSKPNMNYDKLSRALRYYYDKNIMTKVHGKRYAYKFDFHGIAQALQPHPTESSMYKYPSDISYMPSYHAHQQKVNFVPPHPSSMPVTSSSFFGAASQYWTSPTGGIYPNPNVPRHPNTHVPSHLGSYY
# Outline: (§1)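 Human transcription factors were made in yeast as GST fusions, captured on glutathione beads and barcoded with DNA. With a tag-only sample included, the pool was incubated with 200 nmole of a random double-stranded 16-mer DNA library in Tris/NaCl/DTT/glycerol buffer at room temperature for 30 min, then crosslinked with 0.1% formaldehyde after washing, ligated by proximity, amplified and sequenced. For binding signal, each hexamer's read frequency for a factor is divided by its frequency for the tag-only sample.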
# ELK1 = target: T2, ELK1 (Homo sapiens, UniProt P19419 1-428)
# T2 sequence: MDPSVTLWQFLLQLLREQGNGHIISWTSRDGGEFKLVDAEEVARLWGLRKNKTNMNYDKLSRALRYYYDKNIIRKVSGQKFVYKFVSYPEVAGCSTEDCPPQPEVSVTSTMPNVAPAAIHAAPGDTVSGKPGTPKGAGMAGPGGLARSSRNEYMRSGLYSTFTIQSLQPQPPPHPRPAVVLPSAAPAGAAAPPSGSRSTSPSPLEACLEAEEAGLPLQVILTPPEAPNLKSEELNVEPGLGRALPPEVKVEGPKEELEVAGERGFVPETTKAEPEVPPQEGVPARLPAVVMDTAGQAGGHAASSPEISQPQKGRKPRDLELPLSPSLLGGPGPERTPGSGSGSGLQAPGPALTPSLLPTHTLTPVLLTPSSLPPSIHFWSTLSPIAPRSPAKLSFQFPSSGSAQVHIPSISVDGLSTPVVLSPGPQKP
# Outline: as §1
# GABPA = target: T3, GABPA (Homo sapiens, UniProt Q06546 1-454)
# T3 sequence: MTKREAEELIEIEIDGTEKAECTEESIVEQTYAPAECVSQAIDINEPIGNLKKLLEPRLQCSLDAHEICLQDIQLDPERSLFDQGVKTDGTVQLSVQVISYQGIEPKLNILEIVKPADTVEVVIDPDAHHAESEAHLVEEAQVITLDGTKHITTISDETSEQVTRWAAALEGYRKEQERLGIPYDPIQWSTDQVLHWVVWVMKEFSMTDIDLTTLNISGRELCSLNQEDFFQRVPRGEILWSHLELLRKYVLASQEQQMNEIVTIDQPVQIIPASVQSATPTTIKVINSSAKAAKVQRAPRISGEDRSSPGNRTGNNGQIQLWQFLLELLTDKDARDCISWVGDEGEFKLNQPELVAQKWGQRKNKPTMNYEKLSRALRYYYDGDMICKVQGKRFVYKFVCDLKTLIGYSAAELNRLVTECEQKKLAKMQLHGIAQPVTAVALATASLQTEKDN
# Outline: as §1
# ERG = target: T4, ERG (Homo sapiens, UniProt P11308 1-479)
# T4 sequence: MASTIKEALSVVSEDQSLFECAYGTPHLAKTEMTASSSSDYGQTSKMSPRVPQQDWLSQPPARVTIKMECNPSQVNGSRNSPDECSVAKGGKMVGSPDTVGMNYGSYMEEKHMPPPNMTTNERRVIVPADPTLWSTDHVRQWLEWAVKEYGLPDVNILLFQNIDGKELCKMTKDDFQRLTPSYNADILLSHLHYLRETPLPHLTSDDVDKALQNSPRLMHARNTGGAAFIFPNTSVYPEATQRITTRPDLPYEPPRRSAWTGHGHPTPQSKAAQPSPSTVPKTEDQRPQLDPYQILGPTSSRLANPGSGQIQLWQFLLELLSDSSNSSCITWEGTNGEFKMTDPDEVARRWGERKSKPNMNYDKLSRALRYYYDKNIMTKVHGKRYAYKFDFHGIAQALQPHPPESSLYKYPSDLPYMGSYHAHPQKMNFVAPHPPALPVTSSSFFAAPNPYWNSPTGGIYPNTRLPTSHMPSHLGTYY
# Outline: as §1
# ELF1 = ELF1 (Homo sapiens, UniProt P32519 1-619)
# Chain of ELF1 (P32519 whole entry): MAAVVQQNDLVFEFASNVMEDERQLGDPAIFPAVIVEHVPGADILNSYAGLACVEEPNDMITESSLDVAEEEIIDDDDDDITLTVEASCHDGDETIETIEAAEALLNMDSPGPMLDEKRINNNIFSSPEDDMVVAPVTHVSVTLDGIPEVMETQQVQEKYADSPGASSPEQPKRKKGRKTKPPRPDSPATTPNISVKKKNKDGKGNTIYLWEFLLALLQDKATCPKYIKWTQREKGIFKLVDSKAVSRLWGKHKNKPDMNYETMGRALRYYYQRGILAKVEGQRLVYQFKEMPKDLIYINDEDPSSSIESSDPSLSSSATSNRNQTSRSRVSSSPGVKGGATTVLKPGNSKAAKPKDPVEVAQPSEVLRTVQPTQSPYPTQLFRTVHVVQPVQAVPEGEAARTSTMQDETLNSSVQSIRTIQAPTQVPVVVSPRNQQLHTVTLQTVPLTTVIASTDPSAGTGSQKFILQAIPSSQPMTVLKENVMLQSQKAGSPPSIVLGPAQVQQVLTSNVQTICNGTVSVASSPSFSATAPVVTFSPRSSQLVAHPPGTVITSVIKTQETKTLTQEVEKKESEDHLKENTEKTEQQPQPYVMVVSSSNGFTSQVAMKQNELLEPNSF
# Outline: as §1
# EHF = target: T5, EHF (Homo sapiens, UniProt Q9NZC4 1-300)
# T5 sequence: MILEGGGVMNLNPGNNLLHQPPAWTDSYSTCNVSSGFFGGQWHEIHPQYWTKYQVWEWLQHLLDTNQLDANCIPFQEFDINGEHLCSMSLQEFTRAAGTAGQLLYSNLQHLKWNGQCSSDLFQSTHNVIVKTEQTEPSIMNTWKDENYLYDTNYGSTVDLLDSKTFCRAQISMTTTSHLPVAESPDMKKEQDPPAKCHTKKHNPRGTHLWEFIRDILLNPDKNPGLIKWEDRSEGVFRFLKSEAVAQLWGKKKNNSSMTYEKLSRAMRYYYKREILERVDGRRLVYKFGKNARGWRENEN
# Outline: as §1
# SPI1 = SPI1 (Homo sapiens, UniProt P17947 1-270)
# Outline: as §1
# SPIB = SPIB (Homo sapiens, UniProt Q01892 1-262)
# Chain of SPIB (Q01892 whole entry): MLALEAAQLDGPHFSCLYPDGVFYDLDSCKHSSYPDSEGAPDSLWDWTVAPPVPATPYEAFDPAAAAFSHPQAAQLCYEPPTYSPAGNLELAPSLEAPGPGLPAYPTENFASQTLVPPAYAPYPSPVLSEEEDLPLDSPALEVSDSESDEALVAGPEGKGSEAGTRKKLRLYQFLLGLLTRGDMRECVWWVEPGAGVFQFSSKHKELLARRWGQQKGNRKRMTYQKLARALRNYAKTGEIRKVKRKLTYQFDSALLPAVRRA
# Outline: as §1
# ELK3 = target: T6, ELK3 (Homo sapiens, UniProt P41970 1-407)
# T6 sequence: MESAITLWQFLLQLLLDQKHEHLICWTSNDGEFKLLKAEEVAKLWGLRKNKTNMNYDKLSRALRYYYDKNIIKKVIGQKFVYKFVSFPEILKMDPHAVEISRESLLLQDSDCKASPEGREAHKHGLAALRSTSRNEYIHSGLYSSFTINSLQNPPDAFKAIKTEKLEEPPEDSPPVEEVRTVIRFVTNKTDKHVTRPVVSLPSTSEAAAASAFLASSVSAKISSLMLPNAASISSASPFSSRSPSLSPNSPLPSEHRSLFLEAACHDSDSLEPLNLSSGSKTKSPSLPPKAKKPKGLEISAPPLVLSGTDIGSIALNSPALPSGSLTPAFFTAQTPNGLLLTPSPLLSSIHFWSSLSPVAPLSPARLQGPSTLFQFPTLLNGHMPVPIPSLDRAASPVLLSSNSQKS
# Outline: as §1
# FEV = target: T7, FEV (Homo sapiens, UniProt Q99581 1-238)
# T7 sequence: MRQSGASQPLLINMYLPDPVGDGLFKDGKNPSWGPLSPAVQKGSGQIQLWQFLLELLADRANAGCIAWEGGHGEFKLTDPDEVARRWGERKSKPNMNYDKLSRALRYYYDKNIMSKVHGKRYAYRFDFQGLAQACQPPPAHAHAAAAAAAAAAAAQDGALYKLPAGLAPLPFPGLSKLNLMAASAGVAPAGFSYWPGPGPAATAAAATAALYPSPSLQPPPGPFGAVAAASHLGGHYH
# Outline: as §1
# ETV5 = ETV5 (Homo sapiens, UniProt P41161 1-510)
# Chain of ETV5 (P41161 whole entry): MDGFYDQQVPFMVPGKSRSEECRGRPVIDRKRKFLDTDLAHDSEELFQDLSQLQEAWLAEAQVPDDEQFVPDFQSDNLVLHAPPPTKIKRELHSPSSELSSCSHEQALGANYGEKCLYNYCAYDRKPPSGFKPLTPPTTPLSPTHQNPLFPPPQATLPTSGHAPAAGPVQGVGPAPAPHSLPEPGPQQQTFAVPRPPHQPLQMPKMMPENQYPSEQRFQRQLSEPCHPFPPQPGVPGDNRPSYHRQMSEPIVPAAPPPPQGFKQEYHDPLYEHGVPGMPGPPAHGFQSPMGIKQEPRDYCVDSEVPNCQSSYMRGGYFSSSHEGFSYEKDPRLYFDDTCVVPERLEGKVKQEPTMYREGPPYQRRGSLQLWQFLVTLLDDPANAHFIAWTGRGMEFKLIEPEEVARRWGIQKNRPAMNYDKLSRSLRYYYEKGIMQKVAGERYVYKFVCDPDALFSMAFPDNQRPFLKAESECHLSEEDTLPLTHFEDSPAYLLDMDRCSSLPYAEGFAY
# Outline: as §1
# SPIC = target: T8, SPIC (Homo sapiens, UniProt Q8N5J4 1-248)
# T8 sequence: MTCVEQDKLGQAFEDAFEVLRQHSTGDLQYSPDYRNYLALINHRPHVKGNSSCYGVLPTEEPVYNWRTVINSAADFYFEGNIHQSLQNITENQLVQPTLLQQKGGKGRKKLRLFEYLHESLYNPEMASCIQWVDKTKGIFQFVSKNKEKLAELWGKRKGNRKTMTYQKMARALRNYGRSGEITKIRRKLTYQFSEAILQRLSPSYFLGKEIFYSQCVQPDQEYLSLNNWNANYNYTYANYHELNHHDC
# Outline: as §1
# ELF4 = ELF4 (Homo sapiens, UniProt Q99607 1-663)
# Chain of ELF4 (Q99607 whole entry): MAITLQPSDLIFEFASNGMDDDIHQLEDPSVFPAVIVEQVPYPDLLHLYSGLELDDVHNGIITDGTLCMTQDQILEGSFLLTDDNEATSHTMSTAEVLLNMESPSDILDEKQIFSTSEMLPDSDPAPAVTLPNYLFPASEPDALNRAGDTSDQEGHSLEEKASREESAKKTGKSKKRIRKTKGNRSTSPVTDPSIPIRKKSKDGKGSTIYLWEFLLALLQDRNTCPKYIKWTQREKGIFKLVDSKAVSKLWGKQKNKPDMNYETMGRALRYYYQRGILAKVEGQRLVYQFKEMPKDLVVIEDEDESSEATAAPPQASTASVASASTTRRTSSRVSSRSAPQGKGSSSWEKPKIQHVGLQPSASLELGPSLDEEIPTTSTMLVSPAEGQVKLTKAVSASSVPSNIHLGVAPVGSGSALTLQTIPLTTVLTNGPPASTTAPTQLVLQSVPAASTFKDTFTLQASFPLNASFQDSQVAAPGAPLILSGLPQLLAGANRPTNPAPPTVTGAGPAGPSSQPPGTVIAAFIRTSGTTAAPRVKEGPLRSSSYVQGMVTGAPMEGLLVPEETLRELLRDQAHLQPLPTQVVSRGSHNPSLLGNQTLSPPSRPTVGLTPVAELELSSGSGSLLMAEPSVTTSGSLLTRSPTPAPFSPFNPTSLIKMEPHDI
# Outline: as §1
# ELK4 = target: T9, ELK4 (Homo sapiens, UniProt P28324-2 1-405)
# T9 sequence: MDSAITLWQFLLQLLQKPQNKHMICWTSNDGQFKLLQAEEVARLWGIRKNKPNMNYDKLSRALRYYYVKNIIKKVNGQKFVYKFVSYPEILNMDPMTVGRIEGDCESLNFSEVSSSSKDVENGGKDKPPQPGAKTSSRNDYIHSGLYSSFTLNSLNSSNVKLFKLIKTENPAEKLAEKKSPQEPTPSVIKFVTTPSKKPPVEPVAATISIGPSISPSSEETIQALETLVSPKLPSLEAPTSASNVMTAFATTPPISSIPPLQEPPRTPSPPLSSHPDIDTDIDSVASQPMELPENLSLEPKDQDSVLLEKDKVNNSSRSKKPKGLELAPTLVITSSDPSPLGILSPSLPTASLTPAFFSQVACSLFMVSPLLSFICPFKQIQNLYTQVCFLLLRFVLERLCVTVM
# Outline: as §1
# ETV2 = target: T10, ETV2 (Homo sapiens, UniProt O00321 1-342)
# T10 sequence: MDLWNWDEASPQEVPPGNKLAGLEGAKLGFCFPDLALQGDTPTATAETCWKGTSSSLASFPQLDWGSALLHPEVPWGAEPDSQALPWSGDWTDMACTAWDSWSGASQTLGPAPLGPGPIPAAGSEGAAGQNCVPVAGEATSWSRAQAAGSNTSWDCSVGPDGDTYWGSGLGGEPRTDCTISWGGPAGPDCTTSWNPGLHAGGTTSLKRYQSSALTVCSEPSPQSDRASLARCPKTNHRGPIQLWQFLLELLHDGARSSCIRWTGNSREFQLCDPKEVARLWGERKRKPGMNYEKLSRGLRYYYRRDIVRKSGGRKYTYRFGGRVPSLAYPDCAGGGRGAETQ
# Outline: as §1
# ELF3 = target: T11, ELF3 (Homo sapiens, UniProt P78545 1-371)
# T11 sequence: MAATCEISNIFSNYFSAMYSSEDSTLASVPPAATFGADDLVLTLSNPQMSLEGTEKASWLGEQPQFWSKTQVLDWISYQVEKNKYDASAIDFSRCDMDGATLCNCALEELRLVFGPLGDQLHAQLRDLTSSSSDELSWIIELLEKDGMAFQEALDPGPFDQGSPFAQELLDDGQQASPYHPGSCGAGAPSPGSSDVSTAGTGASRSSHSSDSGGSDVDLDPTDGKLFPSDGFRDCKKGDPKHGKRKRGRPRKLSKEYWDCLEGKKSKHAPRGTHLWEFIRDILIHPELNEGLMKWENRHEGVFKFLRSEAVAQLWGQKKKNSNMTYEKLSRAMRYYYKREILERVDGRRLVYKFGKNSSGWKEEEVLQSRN
# Outline: as §1
# CRX = CRX (Homo sapiens, UniProt O43186 1-299)
# Chain of CRX (O43186 whole entry): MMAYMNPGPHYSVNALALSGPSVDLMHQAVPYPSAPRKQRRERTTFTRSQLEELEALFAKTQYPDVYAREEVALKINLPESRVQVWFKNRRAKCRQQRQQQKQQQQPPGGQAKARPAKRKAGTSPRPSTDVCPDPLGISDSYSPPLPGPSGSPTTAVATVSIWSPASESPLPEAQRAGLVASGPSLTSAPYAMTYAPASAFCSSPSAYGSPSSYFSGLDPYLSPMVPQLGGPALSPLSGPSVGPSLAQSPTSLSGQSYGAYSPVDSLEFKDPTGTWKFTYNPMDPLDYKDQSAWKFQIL
# Outline: as §1
# ETV1 = ETV1 (Homo sapiens, UniProt P50549 1-477)
# Chain of ETV1 (P50549 whole entry): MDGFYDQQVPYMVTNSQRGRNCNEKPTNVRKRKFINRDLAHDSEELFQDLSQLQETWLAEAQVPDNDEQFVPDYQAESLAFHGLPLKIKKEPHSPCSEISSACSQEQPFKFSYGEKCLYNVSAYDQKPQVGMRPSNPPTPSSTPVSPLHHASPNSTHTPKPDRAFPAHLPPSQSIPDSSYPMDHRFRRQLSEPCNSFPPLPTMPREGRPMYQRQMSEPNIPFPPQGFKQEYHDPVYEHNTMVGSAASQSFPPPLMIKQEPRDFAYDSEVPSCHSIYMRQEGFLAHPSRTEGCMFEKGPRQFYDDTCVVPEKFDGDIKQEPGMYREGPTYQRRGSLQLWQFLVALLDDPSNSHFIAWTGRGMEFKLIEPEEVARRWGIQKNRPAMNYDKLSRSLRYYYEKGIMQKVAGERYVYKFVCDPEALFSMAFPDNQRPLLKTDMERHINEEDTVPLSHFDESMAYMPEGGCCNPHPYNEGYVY
# Outline: as §1
sequence,measurement,setting,value
TACAGG,binding signal,FLI1,"1.32 fold enrichment (6-mer frequency, TF over GST control)"
same,binding signal,ELK1,"1.16 fold enrichment (6-mer frequency, TF over GST control)"
same,binding signal,GABPA,"1.21 fold enrichment (6-mer frequency, TF over GST control)"
same,binding signal,ERG,"1.22 fold enrichment (6-mer frequency, TF over GST control)"
same,binding signal,ELF1,"1.13 fold enrichment (6-mer frequency, TF over GST control)"
same,binding signal,EHF,"1.17 fold enrichment (6-mer frequency, TF over GST control)"
same,binding signal,SPI1,"1.12 fold enrichment (6-mer frequency, TF over GST control)"
same,binding signal,SPIB,"1.2 fold enrichment (6-mer frequency, TF over GST control)"
same,binding signal,ELK3,"1.03 fold enrichment (6-mer frequency, TF over GST control)"
same,binding signal,FEV,"1.23 fold enrichment (6-mer frequency, TF over GST control)"
same,binding signal,ETV5,"1.24 fold enrichment (6-mer frequency, TF over GST control)"
same,binding signal,SPIC,"1.2 fold enrichment (6-mer frequency, TF over GST control)"
same,binding signal,ELF4,"1.14 fold enrichment (6-mer frequency, TF over GST control)"
same,binding signal,ELK4,"1.26 fold enrichment (6-mer frequency, TF over GST control)"
same,binding signal,ETV2,"1.15 fold enrichment (6-mer frequency, TF over GST control)"
same,binding signal,ELF3,"1.15 fold enrichment (6-mer frequency, TF over GST control)"
same,binding signal,CRX,"1.08 fold enrichment (6-mer frequency, TF over GST control)"
same,binding signal,ETV1,"1.15 fold enrichment (6-mer frequency, TF over GST control)"
